A selection: hits, their analogues and other compounds. The true share with any hit is near 3.4%.
proKLK7 act = activates the human kallikrein-7 zymogen. P49862. purified proKLK7, EDANS-DABCYL substrate fluorescence; 100% is mature enzyme control, 0% vehicle. activation, % at 7 µM. 370,000 tested, 0.9% active;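 active = activation above the mean of all tested compounds plus 3 SD, computed per campaign excluding outliers beyond control limits, cut at about 13% in these data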
ADAM10 inh = ADAM10 inhibition, QFRET primary screen. O14672. recombinant ADAM10, EDANS/DABCYL FRET peptide cleavage, 3 h. inhibition, % at 7 µM. 370,000 tested, 0.62% active. AID 720582;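 active = inhibition above a per-campaign cutoff equal to the mean of compounds falling between control-based bounds plus 3 SD, cut at about 20% in these data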;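 also: 0% = DMSO wells while the 100% control is not disclosed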
ADAM17 inh = inhibitors of human ADAM17. recombinant ADAM17, EDANS/DABCYL FRET peptide cleavage. inhibition, % at 6.95 µM. 370,000 tested, 0.83% active. AID 720648;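 active = inhibition above the mean of compounds lying between control limits plus 3 SD, set per campaign, cut at about 8.5% in these data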;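 also: 0% = DMSO-only wells as the low control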
sPLA2-III inh = Blocks human group III sPLA2 activity; 370,000 tested, 0.56% active; inhibition, % at 12.2 µM; QFRET BODIPY PC-A2 liposome hydrolysis, fluorescence;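 active = inhibition above mean plus 3 SD of compounds lying within the high and low control bounds, cut at about 19% in these data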;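 also: 0% = median of test compound wells and 100% = no enzyme DMSO wells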
NRP1-CendR mod = NRP-1/CendR interaction modulation | O14786 | inhibition, % at 25 µM | FAM-RPARPAR peptide binding to NRP-1, fluorescence polarization | 360,000 tested, 0.85% active;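 active = inhibition or corrected inhibition above about 18%, plus a signal ratio from 0.5 to 1.5, limit read from the data, passing the limit was not always enough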
proKLK7 act conf = confirmation of human kallikrein-7 zymogen activators; AID 686949; purified proKLK7, EDANS-DABCYL substrate fluorescence; scaled: vehicle 0, mature enzyme 100; shares compounds with proKLK7 act; 3,200 tested, 68% active; activation, % at 7 µM;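 active = activation, as change over the incubation, above the mean of all tested compounds plus 3 SD, cut at about 13% in these data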
EDANS interfere = fluorescence interference counter-screen for KLK7 activators; shares compounds with proKLK7 act; EDANS-DABCYL substrate fluorescence interference, no enzyme, 4 h; solvent 0%, active enzyme control 100%; activation, % at 7 µM; 3,200 tested, 80% active; AID 686952;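 active = activation above the all-compound mean plus 3 SD, ignoring values outside control-based bounds, cut at about 4.8% in these data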;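 also: value is the 4 h activation minus the activation read at time zero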
EDANS interf = EDANS fluorescence interference in dose response, no enzyme | shares compounds with proKLK7 act | EC50, µM | 250 tested, 20% active | EDANS-DABCYL peptide fluorescence interference;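 active = compounds that raise the fluorescence signal in this interference counterscreen, with EC50 at or below 10 µM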;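 also: intact quenched peptide substrate alone read at 355 nm excitation and 520 nm emission; signal is fluorescence gain from T0 to T4 after four hours at room temperature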
Starred values were filed as active, the others as inactive; i = inactive; x = no result given.

SMILES	proKLK7 act	ADAM10 inh	ADAM17 inh	sPLA2-III inh	NRP1-CendR mod	proKLK7 act conf	EDANS interfere	others
CC(=O)Nc1ccc(-c2cc(C(=O)O)c3ccc(C)cc3n2)cc1	17.1*	i	-283.3	-5.6	-7.3	17.3*	27.5*
O=C1[C@@H](CCc2ccccc2)[C@@H]2c3cc4ccccc4cc3C=NN2[C@@H]2c3cc4ccccc4cc3C=NN12	-0.2	-11.8	-3.1	-7.0	x	x	x
C=CCOC(=O)C(CO)NC(=O)CCCC(=O)O (stereo not given)	0.1	1.3	0.8	7.9	x	x	x
CCOc1ccc2c(c1)/C(=C(\C(Cl)=C(Cl)Cl)[N+](=O)[O-])N2	17.9*	i	-187.8	-3.1	-13.8	53.4*	61.0*
CCC[C@H]1[C@@H](NC(=O)C2CCC2)CC[C@@]23CCCN2C(=O)CCC[C@@H]13	x	-5.2	-4.0	17.5	x	x	x
CN(C)c1cccc(C(=O)OCc2cc(=O)oc3cc(O)ccc23)c1	4.3	i	-296.0	-23.5	-25.6	x	x
O=C(O)COc1ccc2nsnc2c1Cl	19.5*	-383.9	-113.1	-0.1	-6.3	26.8*	23.7*
CC1CN(S(=O)(=O)c2cccc(C(=O)OCc3cc(=O)oc4cc(O)ccc34)c2)CC(C)O1 (stereo not given)	374.5*	-483.7	-125.6	-27.3	-4.7	540.5*	528.0*
Fc1ccc(-c2nc3cnccn3c2NC2CCCC2)cc1	57.9*	i	-211.9	6.1	7.2	63.1*	3.7	EDANS interf=>69.5
CCCN1CCN(C(=O)c2cc3c(s2)-c2ccccc2OC3)CC1	66.5*	i	i	7.5	8.5	-93.9	83.7*
O=C(NCc1ccco1)c1cccc(-c2cncc3nccn23)c1	15.8*	i	-323.2	5.8	-3.6	19.7*	19.0*
Cc1ccc2oc(-c3ccco3)cc(=O)c2c1	12.4	i	-274.2	-0.9	-3.2	x	x
O=C(NC1CCCCN(Cc2ccc(Cl)cc2)C1=O)c1ccccc1 (stereo not given)	-0.4	-10.6	-6.8	3.4	x	x	x
Cc1cc(=O)oc2c3c(cc(OCC(=O)N4CCC[C@H]4C(=O)O)c12)OC(C)(C)CC3	34.8*	i	i	5.7	0.9	65.6*	64.5*
COc1ccc(NC2CCCN(C(=O)c3ccc4nccnc4c3)C2)cc1OC (stereo not given)	-0.7	-4.2	-0.6	-1.9	-3.8	x	x
CCN(CC)Cc1c(O)c(Cl)cc2c3c(c(=O)oc12)CCCC3	49.4*	i	i	1.6	-45.0	66.5*	74.6*
Cc1cc(=O)[nH]c(SCC(=O)Nc2ccc(Cl)cc2)n1	-0.5	-11.5	-1.6	9.0	x	x	x
O=C(CSc1nnc(COc2ccc(Cl)cc2)n1Cc1ccco1)Nc1ccc(OCc2ccccc2)cc1	-0.1	6.9	4.2	-7.9	x	x	x
COc1ccc(OC)c2sc(NC(=O)C3=COCCO3)nc12	56.1*	-327.9	-85.8	-34.3	-13.9	8.0	2.3
COC(=O)C1=C(C)N(Cc2ccc(Cl)cc2)C(=S)NC1c1ccc(Br)cc1 (stereo not given)	0.4	1.8	-1.8	7.5	x	x	x
Cc1ccc(C2C=C(c3ccccc3)Nc3nc(N4C(=O)CCC4=O)nn32)cc1 (stereo not given)	90.8*	-174.6	-62.1	3.1	20.8	-53.1	-89.5
